# Measured values reported in ChEMBL document CHEMBL4888484, “Replenishing the malaria drug discovery pipeline: Screening and hit evaluation of the MMV Hit Generation Library 1 (HGL1) against asexual blood stage Plasmodium falciparum ,using a nano luciferase reporter read-out” (2022).
# In all, about 150,000 compounds went through this assay and about 540 (0.36%) showed an effect of 50% or more. The sample as a whole holds a higher share of strong results than the screen did.
# Test system: Plasmodium falciparum
# Experiment: Primary screen in NF54 nanoGlo assay, in single point, at 2uM, 72h; a lower Z score goes with more inhibition
# Assay type: functional, Erythrocyte
# Conditions: timepoint 72 hour
Compound,% Inhibition [%],Z score
COC(=O)[C@@H]1C[C@@H](O)CN1Cc1ccncc1Cl,-4,0.5
COCCN1C[C@@H](c2nc(C3CCOCC3)n[nH]2)CCC1=O,-5,0.81
CCc1noc(-c2cccnc2-n2cnc(C(=O)NCc3ccccc3F)c2)n1,35,-3.92
COc1cc(F)c(C(C)NC2C[C@@H]3COC[C@H]23)cc1OC (some centres not stated),-1,0.15
O=C(Nc1[nH]c(=O)ncc1F)c1cc(F)c(F)cc1Br,91,-7.85
O=C(Cn1nnc2ccccc21)N(Cc1cccnc1)C1(C(=O)Nc2ccc3c(c2)OCO3)CCCC1,5,-0.59
CC(C)C[C@H]1CCCN(CC(=O)N2CC(=O)Nc3ccccc32)C1,-1,0.19
COc1cccc(-c2nc(C)c(C(=O)NC[C@@H]3CCCN4CCCCC34)s2)c1 (some centres not stated),-1,0.17
CCN(CC)CCNCc1cccc(Cl)c1Cl,-2,0.28
Cc1cccnc1[C@H](C)NC(=O)CNC(=O)N(C)C,-9,1.68
C[C@H]1NC(=O)N(c2cccc(C#N)c2)C1=O,-4,0.53
OC1CCN(Cc2ccc(CNc3ccc(F)cn3)cc2)CC1,-6,0.93
O=C1COc2ccccc2N1Cc1nc(-c2ccc(N3CCOCC3)cc2)no1,-19,2.51
Cc1cccc(CN2CCN(C(=O)c3cc(C)nc(N)n3)[C@@H](C)C2=O)c1,-2,0.2
Cc1ccc(NC(=O)N2CCC(C(NC(=O)c3ccccc3)C(=O)N3CCCCC3C)CC2)cc1 (configuration not stated),70,0.76
COc1cc(Cl)c(C)cc1NC(=O)c1cnn[nH]1,-17,3.31
COCCN1CCC(CN(Cc2ccncc2)Cc2cc(C)c(C)o2)CC1,-30,4.08
Cc1ccc(CNC(=O)[C@]2(C)CCC(=O)N2CCCc2ccccc2)cc1,-16,1.5
Cn1nnc(C(=O)N2CCC(c3ccccc3)(N3CCCC3)CC2)n1,7,-1.29
O=C(c1nnn(-c2ccccc2Cl)c1-c1cccnc1)N1CCC(Cc2ccccc2)CC1,40,-5.19
O=C(NCCc1n[nH]c(=O)[nH]1)c1c(F)cc(Br)cc1F,-3,0.32

Compound,% Inhibition [%],Z score
O=S(=O)(c1ccc(Cl)s1)N1CCc2nc(-c3ccc(Cl)cc3)ncc2C1,-11,1.78
Oc1ccccc1C1=NN[C@@](O)(C(F)(F)C(F)F)C1,-6,0.8
Cc1c(-c2nn(-c3ccccc3)c(-c3cnn(C)c3C)c2Cl)cnn1C,39,-4.45
O=C(Cc1cccs1)N1CCC2(CCC(=O)N(CCc3cccnc3)C2)CC1,5,-1.07
CCn1cnc2c(-c3ccccc3)cn(CC(=O)NCc3ccco3)c2c1=O,-9,1.31
CN(C[C@H](O)C(F)(F)F)C(=O)c1ccc(C#N)cn1,-15,1.32
COc1ccc2[nH]c3c(c2c1)CCN(C(=O)c1ccc(C)c(C)c1)[C@@H]3c1ccccc1OC,84,-11.27
COC1(C)CCN(C(=O)c2ccon2)CC1,-4,0.52
CCOc1cccc(-c2ccc3nc(-c4cccc(OC)c4)c(CCC(=O)NCCN4CCCC4)n3c2)c1,59,-11.14
COc1ccc(S(=O)(=O)N2CCC(c3cc(N)on3)CC2)cc1Cl,57,-3.68
CC(C)(C)CN(CC(=O)O)C(=O)Cc1ccccc1F,-9,1.82
CC[N+](CC)(CC(=O)OC1CC2CCC1(C)C2(C)C)CC(=O)OC1CC2CCC1(C)C2(C)C (configuration not stated),77,-8.45
COc1cccc(C(=O)N2CCN(c3cccnc3)C(=O)C2)c1OC,9,-1.08
O=C(Nc1cccc(Cl)c1)Nc1nnc2cccc(Cl)n12,-18,2.03
CC(Nc1ccc(C#N)nc1)C1CCCOC1 (configuration not stated),1,-0.15
Cc1cc(C)cc(-c2cc3nc(C)cc(N4CCC(C(=O)Nc5ccc(C)c(Cl)c5)CC4)n3n2)c1,36,1.15
O=C(O)c1ccc(Nc2c3ccccc3nc3ccccc23)cc1,-3,0.3
Cc1cccc(N(CCC#N)C(=O)c2cc3ccccc3c(=O)[nH]2)c1,-18,1.68
Cc1ccc(C2=C[C@@H](c3ccc(Cl)cc3)n3nc(NC(=O)c4ccccc4)nc3N2)cc1,84,-8.34
CCOC(=O)c1n[nH]cc1CNCc1cccnc1N(C)C,4,-0.61
CC1CCN(c2nccnc2Oc2ccc(C(=O)N3CCN(c4ccccc4Cl)CC3)cc2)CC1,11,-1.7

Compound,% Inhibition [%],Z score
Cn1cc(NC(=O)c2cc3ccccc3o2)ccc1=O,-4,0.73
Cc1cc(NC(=O)COc2ccccc2)nn1-c1ccc(Cl)cc1,-3,0.32
CCc1ccc([C@H]2NCCc3[nH]cnc32)nc1,55,-5.21
COCCN1CCC(CN(Cc2ccncc2)Cc2nc3ccc(F)cc3[nH]2)CC1,0,0.04
Cc1cc(C)nc(-c2cccc(C(=O)NC[C@H]3CCOC3)c2)n1,-2,0.19
CCCCCc1nc([C@H](C)N2CCN(C)CC2)n(-c2cc(C)ccn2)n1,-3,0.42
Cc1cccc(-n2c(=O)[nH]c3nc(NCCN(C)C)ncc3c2=O)c1C,50,-0.77
OC1=Nc2c(ncn2-c2cc(F)cc(F)c2)[C@@H](c2cccnc2)C1,34,-3.88
COc1ccc(C(=O)N(Cc2ccc(OS(=O)(=O)c3ccc(F)cc3)cc2)C(C)C)c(OC)c1,-14,1.5
OC1=Nc2c(ncn2-c2cccnc2)[C@@H](c2ccc(F)c(F)c2)C1,0,-0.05
COc1ccc(-c2n[nH]c3c2[C@@H](c2ccc(OCc4ccccc4F)cc2)CC(=O)O3)cc1,-7,1.23
CCCc1c(C(=O)N2CCNc3ncccc32)cnn1C1CCCC1,-7,1.14
Cc1cc(NC(=O)C(=O)NC2CC(C)CC(C)(C)C2)n(-c2nc3c(c(=O)[nH]2)CCC3)n1 (configuration not stated),85,-13.4
Cc1cc(C)c2nc(N3CCC(C(=O)NC4CCCCCC4)CC3)sc2c1,-8,1.22
CCOC(=O)N1CCC(C)(CN2CCS(=O)(=O)C[C@@H](C)C2)CC1,-13,1.46
C=C1C2CCC3(C4C[C@@H]5[C@@]6(C)CCC[C@]5(C3[C@H]2O)[C@@H]4N(CC)C6)[C@@H]1O (some centres not stated),31,-3.48
COc1ccc(CCc2nc(NC(=O)c3nc(C)sc3C)n[nH]2)cc1OC,71,-9.67
CCC1=C(c2ccc(C)cc2)S(=O)(=O)N=C1N1CCC(C(=O)NCCN2CCCC[C@@H]2C)CC1,53,-6.49
O=C1CCN(Cc2cc3cc4c(cc3nc2-c2ccc(Cl)cc2)OCO4)CCN1,2,-0.18
COc1ccccc1C(C)(C)c1noc([C@@]2(C)CCNC(=O)C2)n1,-3,0.4
O=S(=O)(CCC1Cc2ccccc2C1)N1CCC[C@@](O)(C(F)(F)F)CC1,34,-3.86

Compound,% Inhibition [%],Z score
CCOc1ccc([C@@]2(O)CN3C=CC=CC3=[N+]2c2ccccc2)cc1,-39,4.59
CNc1nc(N2C[C@H]3CC[C@@H](C2)N(C)C3=O)nc2c1CCC2,6,-0.76
O=C(CCCn1cccn1)NS(=O)(=O)c1ccc2ccccc2c1,-7,0.99
Cc1nn(C(C)C)c(C)c1CN(C)C(=O)c1cc(C#N)c[nH]1,0,-0.07
Cc1n[nH]c(C)c1S(=O)(=O)Nc1cccc2cccnc12,-2,0.25
C[C@@]1(C(=O)NC2CCCCCCC2)Cn2c(ccc2-c2ccccc2)C(=O)N1Cc1ccco1,7,-0.83
Clc1ccc(-c2cn3c(nc4ccccc43)c(-c3ccccc3)n2)cc1,-43,5.09
CC(C)NC[C@H](O)Cn1c(-c2ccccc2)ccc1-c1ccccc1,8,-1.24
Cc1ccc(N2C[C@H](C(=O)O)[C@@H](C(C)C)C2)nn1,-13,1.69
N#Cc1cc(OCC(F)F)nc2ccccc12,-5,0.76
CN(CC(=O)NCCCc1ccco1)c1nnc(N2CCCC2=O)s1,-11,2.07
Cc1nccc(NC(=O)N2C3CCC2CC(CCF)C3)n1 (configuration not stated),-5,0.79
Cc1ccc([C@H](C)NC(=O)CCc2ccc3[nH]cnc3c2)cc1,-2,0.33
O=C(C1CCC(C2CC2)N1)N1CCC2(CCc3ccccc3C2=O)CC1 (configuration not stated),1,-0.19
C[C@@H](CNc1nc(-c2ccccc2)nc2nc(-c3ccc(Cl)cc3)oc12)N1CCOCC1,-17,2.25
CN(C)c1ccc(NC(=O)C2(N(Cc3ccccc3)C(=O)Cn3nnc4ccccc43)CCCC2)cc1,5,-0.62
CCOc1ccc(S(=O)(=O)N[C@H]2CC[C@@H](CC(=O)O)C2)c(C)c1,-1,0.16
CCN(CC)c1ccc(C(=O)Nc2ccc3nc(N4CCCC4)cc(C)c3c2)cc1,73,-6.69
